PubChem BioAssay AID445 (National Center for Advancing Translational Sciences (NCATS), 2006)
The campaign covered roughly 110,000 compounds. About 40 (0.04%) were called active. About 22% were inconclusive and are not listed. The sample holds actives, similar compounds and a random draw of the others, so the mix is not that of the screen. The call rests on the fitted dose curve; in most records, active means well fitted curve in the direction sought with a large enough effect in the signal ratio (not every such curve was filed as active); inconclusive means small, poorly fitted or top-dose-only effect, or a change in a side signal; inactive means flat fitted curve, though single readings scatter; the % refers to the signal ratio.

Experiment: IkB Signaling;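 further: 0% = basal untreated cells and 100% = reference inhibitor full response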
Details: ABC-DLBCL IkBa-CBG/CBR dual luciferase ratio, 4 h; series mostly up to 57.1 µM; IkBa stabilization activation: at the top concentration
Source text: NIH Molecular Libraries Screening Centers Network [MLSCN]
NIH Chemical Genomics Center [NCGC]
Nuclear factor kappa-B (NF-kappa-B) plays an important role in normal B cell development and survival. Diffuse large B cell lymphoma (DLBCL) is the most commonly observed type of non-Hodgkin's lymphoma. Gene expression analysis has identified an activated B cell-like subtype of DLBCL (ABC-DLBCL) which expresses known NF-kappa-B target genes. […] However, targets upstream of IKK have been largely unexplored and so nodes upstream of IKK in the NF-kappa-B pathway remain untested due to the lack of chemical probes.
A cell-sensor assay for I-kappa-B-alpha stabilization was developed with NIH investigator Dr. R. Eric Davis in Dr. Louis M. Staudt's laboratory. The assay uses green (CBG68) and red (CBR) emitting beetle luciferases [Chroma-Glo(TM) developed by Promega Corp.] where the green luciferase is fused to I-kappa-B-alpha and the red luciferase is present in its native state. Both luciferase genes are stably present in the OCI-Ly3 human ABC DLBCL cell line, but their expression is under the control of tetracycline-inducible promoters. Following the addition of doxycycline to induce expression of the luciferases, the green luminescence in control cultures rises only slowly because the CBG fusion partner I-kappa-B-alpha is targeted by IKK activity for rapid degradation. In contrast, green luminescence rises rapidly in the presence of proteasome inhibitors or IKK inhibitors. The rise in red luminescence of CBR is not affected by proteasome or IKK inhibitors, and serves as normalization for cell number and nonspecific effects. Compounds were screened as a concentration-titration series that ranged from 57 uM to 0.7 nM.
NCGC Assay Protocol Summary:
Cells were seeded in 1536-well plates at 5000 cells/3ul in IMDM medium containing 0.5% FBS, w/o phenol red, L-glutamine, 25 mM HEPES, 3 mg/ml sodium bicarbonate. After centrifugation for 1 min. at 1000 rpm, 23 nl of compounds or DMSO were delivered to each well using a pin tool. Then 1ul 80ng/ml doxycycline was dispensed into white solid 1536-well plates and the plates were incubated at 37C/5% C02 in a cell incubator for 4 hrs. Then 4 ul Chroma-Glo luminescent substrate mix (Promega) was added to each well. The plate was incubated at R.T. for 10-15 min. The plates were measured on a ViewLux plate reader for green luminescence (540/20 nm filter) and red luminescence (618/8 nm filter). The green and red luminescent signals were corrected for red and green luminescence filter overlap using previously determined filter calibration constants (determined using the procedure outlined in the Promega Technical Manual). The %Activity was determined from the ratio of corrected green/red luminescent values. Green luminescent and ratio %Activity was determined by normalizing to the difference in signal between basal cells (0% Activity) and cells incubated with 10 uM of the proteasome inhibitor MG-132 (100% Activity). Red luminescent %Activity was normalized to the difference between red luminesence in basal cells (0%Activity) and zero luminescence (-100% Activity).
Concentration-response curves were fitted to the signals arising from the green luminescence (I-kappa-B-alpha-luciferase fusion; IkB-luc) and the red luminescence (unfused luciferase; luc) as well as the calculated ratio. The concentration-effect curves were then classified based on curve quality (r2), response magnitude and degree of measured activity. Compounds were then categorized based on their concentration-response curves for all three datasets (Ikb-luc, luc and ratio).
Keywords: IKK, I-kappa-B, IkB, IkBa, cytotoxicity, luminescence, MLSMR, MLSCN, NIH Roadmap, qHTS, NCGC

IkBa stabilization activation, inactive:
CC(NC(=O)CCc1cn(Cc2ccccc2Cl)c2ccccc12)c1ccccc1 (stereo unspecified) 2.65%, Cc1ccc(S(=O)(=O)c2nnn3c2nc(N2CCN(c4ccccc4F)CC2)c2cc(Cl)ccc23)cc1C -1.33%, CCCOC(=O)Cc1c(O)c2ccccc2[nH]c1=O 0.442%, O=C(NCCCO)C(=O)Nc1c2c(nn1-c1ccccc1)CSC2 -1.36%, Cc1oc2c(c1C(=O)Nc1ccc(F)c(F)c1)C1=NCCN1C=N2 0.228%, Cc1ccc(S(=O)(=O)N2CCc3cc(C(=O)Nc4ccc(Cl)cc4C)ccc32)cc1 -1.18%, CCCCNC(=O)c1ccc2c(c1)NC(=O)C(C(C)C)N2 (stereo unspecified) -0.449%, CCc1ccccc1NC(=O)c1ccc2nc(CCc3ccccc3)oc2c1 3.24%, Cc1ccccc1OCC(=O)Nc1c(C(=O)Nc2ccccc2F)oc2ccccc12 -0.867%, COc1ccc(CNS(=O)(=O)c2ccc(-c3cnc(C4CC4)o3)cc2)cc1 -0.844%, Cc1cccc(Nc2cc(C)nc(-n3nc(C)cc3C)n2)c1 -1.06%, Cc1cccc(NC(=O)CSc2nc3c(oc4ccccc43)c(=O)n2-c2ccc(F)cc2)c1 -0.455%, CCS(=O)(=O)c1nc(S(=O)(=O)c2ccc(C)cc2)c(NCc2ccc(Cl)cc2)s1 0.738%, Cc1ccc(-c2cnc(C3CC3)o2)cc1S(=O)(=O)Nc1cccc(C)c1C -1.63%, Cc1cccc(-n2c(SCC(N)=O)nc3c(oc4ccccc43)c2=O)c1 -0.917%, CCN(CC)c1ccc(NS(=O)(=O)c2cc(-c3cc(C)no3)ccc2C)c(C)c1 0.135%, CCCN(CCC)C(=O)C(Cc1ccccc1)NS(=O)(=O)c1ccc2c(c1)c(=O)n(C)c(=O)n2C (stereo unspecified) 0.449%, Cc1cccc(-c2nc(SCc3ccc(Br)cc3)n3[nH]c(=O)cc3n2)c1 -5.03%, CCOC(=O)c1c(C)[nH]c(C)c1S(=O)(=O)NCC(=O)NCc1cccc(C)c1 0.835%, CCOC(=O)c1c(NC(=O)/C=C/c2ccc(OC)cc2)sc2c1CCC(C)C2 (stereo unspecified) 1.01%, Cc1ccc(CNS(=O)(=O)c2ccc(-c3cc(C(F)(F)F)on3)s2)cc1 -4.13%, Cc1ccc(NC(=O)Cn2nnc3sc4c(c3c2=O)CCC(C)C4)cc1 (stereo unspecified) -2.75%, Cc1ccc2oc(=O)c3cnn(CC(=O)NCc4ccccc4Cl)c3c2c1 0.266%, O=C(NCCc1ccccc1)c1ccc2c(c1)N(Cc1ccccc1)C(=O)c1ccccc1S2(=O)=O -2.13%, COC(=O)c1ccccc1NC(=O)c1cnn(-c2ccc(F)cc2)c1-n1cccc1 27.9%, CSc1ccc(C2c3c(oc4ccccc4c3=O)C(=O)N2CCCN2CCOCC2)cc1 (stereo unspecified) -1.64%, O=C(CCn1c(=O)c2ccccc2n(Cc2ccc(Cl)cc2)c1=O)NCc1ccc2c(c1)OCO2 -0.548%, CCOc1ccc(NC(=O)CCC(=O)N2CC(C)Oc3ccc(C)cc32)cc1 (stereo unspecified) 0.778%, Cc1ccc(Cl)cc1N1CCN(C(=O)c2cn(C)c3ccc(S(=O)(=O)N(C)C4CCCCC4)cc3c2=O)CC1 -0.507%, Cn1c(=O)oc2cc(S(=O)(=O)CCC(=O)NCCc3ccc(Cl)cc3)ccc21 -1.07%, Cc1cccc(NC(=O)CSc2nc(-c3ccco3)cc(C(F)(F)F)n2)c1C 1.98%, Cc1ccc(C)c(N2C(=O)N(Cc3c(F)cccc3Cl)c3ccccc3S2(=O)=O)c1 9.61%, COc1ccc(-n2c(C)nc3c(cnn3-c3ccc(F)cc3)c2=O)cc1 -2.95%, Cc1ccc(C)c(NC(=O)C2CCCN(S(=O)(=O)c3cn(C)cn3)C2)c1 (stereo unspecified) 1.43%, CCC1CN(S(=O)(=O)c2cc(-c3cc(C)no3)ccc2C)c2cc(C)ccc2O1 (stereo unspecified) 0.0798%, CCN(CCCNC(=O)c1c(C)oc2ncn(CC(C)C)c(=O)c12)Cc1ccccc1 1.93%, CCn1c2c(c(=O)n3ncc(C(=O)N4CCN(c5ccccc5)CC4)c13)CN(Cc1ccc(OC)cc1)CC2 1.86%, CCOc1cccc2sc(N3CCN(C(=O)C4CC4)CC3)nc12 -4.76%, Fc1ccc(-n2ncc3c(Nc4ccc(Oc5ccccc5)cc4)ncnc32)cc1 -0.511%, CCOc1ccc(N2CC(C)Cn3c2nc2c3c(=O)n(Cc3c(F)cccc3Cl)c(=O)n2C)cc1 (stereo unspecified) -0.396%, O=C(c1ccc2c(c1)N(Cc1ccccc1F)C(=O)c1ccccc1S2(=O)=O)N1CCOCC1 -0.457%, COc1ccc(C2NC(=O)N(C)C3=C2C(=O)N(c2ccc(C(=O)O)cc2)C3)cc1 (stereo unspecified) -0.8%, O=C(NCCCO)c1nn(-c2ccc(Cl)cc2)nc1CO -1.87%, CCC(=O)N1CCc2cc(S(=O)(=O)NC(Cc3ccccc3)C(=O)NCc3ccccc3)ccc21 (stereo unspecified) 0.67%, COc1ccc(NC(=O)C2CCN(c3ccc(Sc4ccc(C)cc4)nn3)CC2)c(OC)c1 0.374%, CCCN1CCN(CCCNC(=O)c2cnn(-c3ccc(C)cc3)c2-n2cccc2)CC1 -2.29%, CCOc1ccc(-c2cc3nc(C4CCN(C(=O)OC(C)(C)C)CC4)c(C(=O)Nc4ccc(C(=O)OC)cc4)cn3n2)cc1 -0.305%, COCCn1c(CCC(=O)Nc2cc(C)ccc2C)nc2cccnc21 1.81%, Cc1c(-c2nc(-c3ccc4c(c3)OCO4)no2)nnn1-c1ccc(Br)cc1F -3.96%, COc1ccccc1NC(=O)C1=C(C)Nc2ncnn2C1c1sccc1C (stereo unspecified) 0.985%, CCOc1ccccc1CNC(=O)c1cnc2c(-c3ccc(OCC)c(OCC)c3)c(C)nn2c1C -1.18%, CCCC(=O)N1CCN(c2nc3c(OC)ccc(C)c3s2)CC1 -4.62%, COC(=O)c1ccccc1NC(=O)c1ccc(COc2ccccc2Cl)o1 -2.65%, Cc1nc2nc(SCC(=O)N(Cc3ccccc3)C(C)C)nn2c(C)c1Cc1ccccc1Cl 3.24%, Cc1ccc(NC(=O)c2oc3ccccc3c2NC(=O)Cc2cccs2)cc1 0.174%, COc1ccc(S(=O)(=O)N2CCCCC2)cc1C(=O)NC1CCS(=O)(=O)C1 (stereo unspecified) 1.49%
